For 8 molecules, growth inhibition results are on record in PubChem BioAssay (NCI).

Several values for one entry are separate records, joined by “and”; a condition that tells them apart may be missing. Equal values may be shown once. This is part of a sample that, as a whole, favours compounds with a hit. Of some 79,000 tested, about 15% had one in any assay. More than one record can exist for a structure, and the calls need not agree. Activity calls are given as the source filed them. No stated cut-off is given here; in the data, active means growth inhibition above about 70%; inactive means the rest.

Assay [1] in a line: NCI Yeast Anticancer Drug Screen. Data for the rad50 strain (AID 155).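 Further: 0% = growth of vehicle-only cultures of the same strain.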 Conditions: S. cerevisiae rad50 strain growth inhibition, stronger effect = higher value. The gist of the method:
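Readout: growth inhibition relative to vehicle-treated cultures. Compound exposure was carried out in a genetically defined yeast strain deficient in DNA damage repair.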

A short description of assay [2]: NCI Yeast Anticancer Drug Screen. Data for the mec2-1 strain (AID 157). Conditions: S. cerevisiae mec2-1 strain, stronger effect = higher value. The gist of the method: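 Mutant yeast (mec2-1) grown with compound; growth inhibition relative to vehicle control reported.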
The nature of assay [3]: NCI Yeast Anticancer Drug Screen. Data for the sgs1 mgt1 strain (AID 161).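 Further: 0% = growth of cultures given vehicle only.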 The following applies: S. cerevisiae sgs1 mgt1 strain, stronger effect = higher value. The gist of the method:
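Growth of a repair-deficient yeast mutant was monitored after compound treatment and expressed as inhibition relative to vehicle-treated cultures.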

Assay [4] can be described thus: NCI Yeast Anticancer Drug Screen. Data for the cln2 rad14 strain (AID 165).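 Further: 0% = growth equal to vehicle treated cultures.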 The following applies: S. cerevisiae cln2 rad14 strain, stronger effect = higher value. The gist of the method:
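Readout is yeast growth inhibition versus vehicle-treated controls, using a strain with cln2 and rad14 alterations exposed to compound.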

Assay [5] is described as follows: NCI Yeast Anticancer Drug Screen. Data for the bub3 strain (AID 167). Conditions: S. cerevisiae bub3 mutant strain, stronger effect = higher value. The gist of the method: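 Readout: yeast growth inhibition, expressed relative to vehicle-only wells. The test organism is a mutant strain from a panel with lesions in DNA repair or checkpoint genes.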
The nature of assay [6]: NCI Yeast Anticancer Drug Screen. Data for the mlh1 rad18 strain (AID 175). Conditions: S. cerevisiae mlh1 rad18 strain growth inhibition, stronger effect = higher value. The gist of the method: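 Genetically defined yeast (DNA repair-deficient) exposed to compounds; growth inhibition determined relative to vehicle.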
[7] abbreviates: at 5.0 µM (retest, dose inferred, filed as 0.5).
[8] abbreviates: at 50.0 µM (retest, dose inferred, filed as 5.0).

Regarding `C[C@]12CC/C(=N\NC(=O)c3ccncc3)C[C@@H]1CC[C@@H]1[C@@H]2CC[C@]2(C)[C@@H](O)CC[C@@H]12`, the growth inhibition in assay [1] (setting [7]) is 0% (inactive); in assay [1] (setting [8]), 52% (inactive); in assay [1] (at 50.0 µM), 68.9% (inactive); in assay [2] (setting [7]) it was 5% (inactive); in assay [2] (setting [8]), 54% (inactive); in assay [2] (at 50.0 µM), 29.1% (inactive). Further, the growth inhibition is 13% (inactive) in assay [3] (setting [7]); 65% (inactive) in assay [3] (setting [8]); 77.3% (active) in assay [3] (at 50.0 µM); 6% (inactive) in assay [4] (setting [7]); 8% (inactive) in assay [4] (setting [8]); 66.8% (inactive) in assay [4] (at 50.0 µM). The growth inhibition in assay [5] (setting [7]) was 2% (inactive); in assay [5] (setting [8]) it was 37% (inactive); in assay [5] (at 50.0 µM), 35% (inactive); in assay [6] (setting [7]), 10% (inactive); in assay [6] (setting [8]), 46% (inactive); in assay [6] (at 50.0 µM) it was 59.1% (inactive).
As to `Oc1ccc(Br)cc1C1N(Cc2ccc(N(CCCl)CCCl)cc2Cl)CCCN1Cc1ccc(N(CCCl)CCCl)cc1Cl`, the growth inhibition in assay [1] (setting [7]) is 69% (inactive); in assay [1] (setting [8]) it was 98% (active); in assay [1] (at 50.0 µM) it was 10.7% (inactive); in assay [2] (setting [7]), 47% (inactive); in assay [2] (setting [8]), 99% (active); in assay [2] (at 50.0 µM), 63% (inactive). In addition, the growth inhibition is 54% (inactive) in assay [3] (setting [7]); 99% (active) in assay [3] (setting [8]); 23.7% (inactive) in assay [3] (at 50.0 µM); 70% (active) in assay [4] (setting [7]); 98% (active) in assay [4] (setting [8]); 8.95% (inactive) in assay [4] (at 50.0 µM). Also, the growth inhibition in assay [5] (setting [7]) is 84% (active); in assay [5] (setting [8]) it was 99% (active); in assay [5] (at 50.0 µM) it was 52% (inactive); in assay [6] (setting [7]), 98% (active); in assay [6] (setting [8]), 98% (active); in assay [6] (at 50.0 µM), 46.5% (inactive).
For `O=C1[O][Hg][c]2cccc3cccc1c23`, the growth inhibition was 99% (active) in assay [1] (setting [7]); 99% (active) in assay [1] (setting [8]); 98.3% (active) in assay [1] (at 50.0 µM); 100% (active) in assay [2] (setting [7]); 99% (active) in assay [2] (setting [8]); 99% (active) in assay [2] (at 50.0 µM). Also, the growth inhibition in assay [3] (setting [7]) was 99% (active); in assay [3] (setting [8]), 99% (active); in assay [3] (at 50.0 µM), 98.9% (active); in assay [4] (setting [7]), 89% (active); in assay [4] (setting [8]), 99% (active); in assay [4] (at 50.0 µM) it was 98.2% (active). Moreover, the growth inhibition in assay [5] (setting [7]) is 100% (active); in assay [5] (setting [8]), 58% (inactive); in assay [5] (at 50.0 µM), 98.2% (active); in assay [6] (setting [7]), 100% (active); in assay [6] (setting [8]) it was 99% (active); in assay [6] (at 50.0 µM), 97.5% (active).
On to `CCCOc1ccc(/C=C/[N+](=O)[O-])cc1`, for which the growth inhibition in assay [1] (setting [7]) is 11% (inactive); in assay [1] (setting [8]) it was 17% (inactive); in assay [1] (at 50.0 µM), 52.3% (inactive); in assay [2] (setting [7]), -1% (inactive); in assay [2] (setting [8]), 17% (inactive); in assay [2] (at 50.0 µM) it was 96.3% (active). The growth inhibition is -1% (inactive) in assay [3] (setting [7]); 11% (inactive) in assay [3] (setting [8]); 50.9% (inactive) in assay [3] (at 50.0 µM); 1% (inactive) in assay [4] (setting [7]); 20% (inactive) in assay [4] (setting [8]); 93.5% (active) in assay [4] (at 50.0 µM). Moreover, the growth inhibition in assay [5] (setting [7]) was -1% (inactive); in assay [5] (setting [8]), 13% (inactive); in assay [5] (at 50.0 µM), 37% (inactive); in assay [6] (setting [7]), 3% (inactive); in assay [6] (setting [8]), 11% (inactive); in assay [6] (at 50.0 µM) it was 36% (inactive).
On to `O=P(O/C(=C\c1ccccc1)c1ccccc1)(c1ccccc1)c1ccccc1`, for which the growth inhibition was 18% (inactive) in assay [1] (setting [7]); 96% (active) in assay [1] (setting [8]); 96.8% (active) in assay [1] (at 50.0 µM); 17% (inactive) in assay [2] (setting [7]); 98% (active) in assay [2] (setting [8]); 98.3% (active) in assay [2] (at 50.0 µM). The growth inhibition in assay [3] (setting [7]) is 15% (inactive); in assay [3] (setting [8]), 98% (active); in assay [3] (at 50.0 µM), 98.2% (active); in assay [4] (setting [7]), 8% (inactive); in assay [4] (setting [8]) it was 97% (active); in assay [4] (at 50.0 µM), 96.2% (active). In addition, the growth inhibition in assay [5] (setting [7]) is 11% (inactive); in assay [5] (setting [8]) it was 97% (active); in assay [5] (at 50.0 µM) it was 97% (active); in assay [6] (setting [7]) it was 7% (inactive); in assay [6] (setting [8]), 97% (active); in assay [6] (at 50.0 µM) it was 93.7% (active).
For `CC1=C2C(=O)[C@H]3[C@@H](CC=C4C[C@@H](O)CC[C@@]43C)[C@@H]2CC[C@]12O[C@@H]1C[C@H](C)CN[C@H]1[C@H]2C`, the growth inhibition was 8% (inactive) and 2% (inactive) in assay [1] (setting [7]); 85% (active) and 81% (active) in assay [1] (setting [8]); 90.5% (active) and 85.8% (active) in assay [1] (at 50.0 µM); 18% (inactive) and 3% (inactive) in assay [2] (setting [7]); 96% (active) and 83% (active) in assay [2] (setting [8]); 96.7% (active) and 90.8% (active) in assay [2] (at 50.0 µM). Besides, the growth inhibition in assay [3] (setting [7]) was 11% (inactive) and 5% (inactive); in assay [3] (setting [8]), 84% (active) and 91% (active); in assay [3] (at 50.0 µM), 97% (active) and 87% (active); in assay [4] (setting [7]), -27% (inactive) and -9% (inactive); in assay [4] (setting [8]), 87% (active) and 60% (inactive); in assay [4] (at 50.0 µM) it was 84.2% (active) and 81% (active). Also, the growth inhibition in assay [5] (setting [7]) was 22% (inactive) and 17% (inactive); in assay [5] (setting [8]) it was 91% (active) and 90% (active); in assay [5] (at 50.0 µM), 97.5% (active) and 88.5% (active); in assay [6] (setting [7]) it was 10% (inactive) and 5% (inactive); in assay [6] (setting [8]), 95% (active) and 89% (active); in assay [6] (at 50.0 µM), 90.7% (active) and 87.4% (active).
With `CCCN1CN(c2ccccc2)C2(CCN(CCCC(=O)c3ccc(F)cc3)CC2)C1=O`, the growth inhibition in assay [1] (setting [7]) was 11% (inactive); in assay [1] (setting [8]) it was 17% (inactive); in assay [1] (at 50.0 µM), 35.7% (inactive); in assay [2] (setting [7]) it was 7% (inactive); in assay [2] (setting [8]), 14% (inactive); in assay [2] (at 50.0 µM), -4.4% (inactive). Also, the growth inhibition in assay [3] (setting [7]) is -17% (inactive); in assay [3] (setting [8]) it was 12% (inactive); in assay [3] (at 50.0 µM), 60.5% (inactive); in assay [4] (setting [7]), 6% (inactive); in assay [4] (setting [8]) it was 20% (inactive); in assay [4] (at 50.0 µM) it was 15.6% (inactive). In addition, the growth inhibition in assay [5] (setting [7]) is 4% (inactive); in assay [5] (setting [8]), 35% (inactive); in assay [5] (at 50.0 µM), 38.9% (inactive); in assay [6] (setting [7]), 22% (inactive); in assay [6] (setting [8]), 30% (inactive); in assay [6] (at 50.0 µM) it was 20.4% (inactive).
On to `O=[N+]([O-])/C=C/c1ccccc1`, for which the growth inhibition in assay [1] (setting [7]) is 94% (active); in assay [1] (setting [8]), 99% (active); in assay [1] (at 50.0 µM) it was 98% (active); in assay [2] (setting [7]) it was 85% (active); in assay [2] (setting [8]), 100% (active); in assay [2] (at 50.0 µM), 99.2% (active). The growth inhibition in assay [3] (setting [7]) is 62% (inactive); in assay [3] (setting [8]), 99% (active); in assay [3] (at 50.0 µM) it was 98% (active); in assay [4] (setting [7]), 64% (inactive); in assay [4] (setting [8]) it was 100% (active); in assay [4] (at 50.0 µM), 98.3% (active). For the same molecule, the growth inhibition in assay [5] (setting [7]) was 85% (active); in assay [5] (setting [8]), 99% (active); in assay [5] (at 50.0 µM) it was 96.4% (active); in assay [6] (setting [7]) it was 71% (active); in assay [6] (setting [8]), 100% (active); in assay [6] (at 50.0 µM), 98.1% (active).
